# In the library only some 9.2% were active in any assay of this set; here they are far more common.
# ELG1 genotoxic: inducers of genotoxicity in HEK293T ELG1-luciferase cells | 1.3% of 330,000 active | Potency, µM (top dose mostly 46 µM), for inactives: at the highest dose activity change, positive = activation, hits mostly activators | HEK293T ELG1-luciferase reporter, luminescence, 16 h | AID 504466; note: % of control where 0% means no effect; nearly all actives have a fitted effect of over 60% in size
#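 Quantitative HTS format in 1536-well plates. HEK293T ELG1-luciferase reporter cells receive test compound and are incubated 16 hr at 37 °C, 5% CO2; ONE-Glo added, 30 min room temperature, then luminescence read.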
# ELG1 repair inh: inhibitors of ELG1-dependent DNA repair in HEK293T cells; HEK293T ELG1-luciferase reporter, luminescence, 16 h; DNA damage induced by 5-fluorouridine; Potency, µM (doses to about 46.1 µM), without a hit: top-dose activity change, negative = inhibition, most hits filed as inhibitors; 2.3% of 330,000 active; AID 504467; note: % is set by controls: 0 for no effect and ±100 for the full control effect; nearly all actives have a fitted effect of over 55% in size
#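 Step one: seed 2,000 cells per well. Step two: pin-transfer compound or DMSO alongside 5-fluorouridine. Step three: incubate 16 hr, 37 °C, 5% CO2. Step four: add ONE-Glo, wait 30 min, read luminescence.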
# FLuc modulator: counter-screen for miR-21 project: firefly luciferase inhibitors or activators; P08659; purified FLuc, Km substrates, luminescence inhibition; Potency, µM (doses to about 57.5 µM), without a hit: at the top dose activity change, negative = inhibition, actives largely listed as inhibitors; 6.9% of 360,000 active;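 note: plate controls were vehicle for no effect and reference inhibitor for full effect; nearly all actives have a fitted effect of over 55% in size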
# Target sequence (P08659 whole entry, looked up): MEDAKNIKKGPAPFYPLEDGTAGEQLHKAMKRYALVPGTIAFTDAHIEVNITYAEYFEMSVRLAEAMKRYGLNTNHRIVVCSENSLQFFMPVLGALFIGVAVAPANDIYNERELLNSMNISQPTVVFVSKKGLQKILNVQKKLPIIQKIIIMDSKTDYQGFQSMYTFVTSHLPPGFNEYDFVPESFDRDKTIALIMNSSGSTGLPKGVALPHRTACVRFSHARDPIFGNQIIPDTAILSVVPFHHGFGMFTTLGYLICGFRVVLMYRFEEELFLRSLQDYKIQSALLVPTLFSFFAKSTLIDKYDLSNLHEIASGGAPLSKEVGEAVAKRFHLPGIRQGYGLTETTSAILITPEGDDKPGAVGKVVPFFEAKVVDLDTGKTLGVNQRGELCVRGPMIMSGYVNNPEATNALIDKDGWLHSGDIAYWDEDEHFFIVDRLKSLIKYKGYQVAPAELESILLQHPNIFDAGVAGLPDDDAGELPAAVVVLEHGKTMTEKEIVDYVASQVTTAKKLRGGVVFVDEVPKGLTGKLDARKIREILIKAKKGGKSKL
#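 Purified P. pyralis luciferase, 10 nM final, with Km-level 10 uM D-luciferin and 10 uM ATP in 50 mM Tris acetate pH 7.5, 10 mM Mg acetate, 0.01% Tween-20, 0.05% BSA; 6-point qHTS titration about 60 µM downward; luminescence read.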
# NPC1 prom act: activators of NPC1 promoter; Huh7 NPC1 promoter luciferase reporter, 24 h; Potency, µM (titrated, usually from 9.22 µM), without a hit: top-dose activation, hits mostly activators; 2.4% of 320,000 active; AID 485313; note: % of control where 0% means no effect; nearly all actives have a fitted effect of over 60% in size
#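 Stable NPC1-promoter luciferase Huh7 line; cpd (DMSO) 24 h, 37 °C, 5% CO2; Amplite luciferase reagent 10 min RT; luminescence readout. qHTS format.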
# SMN2 splice enh: SMN2 splice variant enhancement | 2.8% of 210,000 active | HEK293 SMN2-luciferase splicing reporter, luminescence, 30-36 h | Potency, µM (series often up to 46.1 µM), without a hit: top-dose activity change, positive = activation, actives largely listed as activators | AID 1458; note: % of control where 0% means no effect; nearly all actives have a fitted effect of over 55% in size
#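 HEK293 cells carry an SMN2 […]–luciferase reporter in which exon 7 inclusion puts luciferase in frame. Cells were plated 10-12 h before compound addition, then incubated 30-36 h at 37C. ONE-Glo luminescence was read; sodium butyrate at 4.5 mM final served as control.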
# Rab9 promoter act: activates the Rab9 promoter; Potency, µM (doses to about 9.22 µM), for inactives: top-dose activation, negative = inhibition, most hits filed as activators; 2.8% of 320,000 active; Huh7 Rab9 promoter-luciferase reporter, luminescence, 24 h; AID 485297; note: % of control where 0% means no effect; nearly all actives have a fitted effect of over 60% in size
#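 Using Huh7 cells stably transfected with Rab9 promoter–luciferase, compounds were incubated 24 h at 37 °C, 5% CO2; luciferase luminescence was read 10 min after reagent addition.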
# * hit, by the source's call; ? = inconclusive; / = not tested or not shown; [ ] = another dose, or the depositor's remark. Calls come from the whole dose curve; as a rule, active = well fitted curve in the direction sought with a large enough effect; inconclusive = small, poorly fitted or top-dose-only effect, or another doubt; inactive = no such curve, though single readings can be large; an effect the other way counts as inactive or inconclusive. Potency is the fitted concentration of half-maximal effect.
SMILES,ELG1 genotoxic,ELG1 repair inh,FLuc modulator,NPC1 prom act,SMN2 splice enh,Rab9 promoter act
C/C(=N\OC(=O)NC(C)C)c1sc(-c2ccccc2)nc1C,6%,?,?,4µM*,21%,?
O=C1NC(=O)N(c2ccc3c(c2)OCO3)C(=O)/C1=C\c1ccsc1,-1%,-3%,24µM*,-4%,/,2%
COc1cc2c(cc1OC)C(C(=O)N1CCC3(CC1)OCCO3)C(c1ccccc1F)N(C)C2=O (stereo unspecified),-8%,18µM*,2%,-4%,9%,12%
CC12CC[C@H]3[C@@H](CCC4(O)C[C@H](O)CCC34/C=N/NC(=O)c3ccc(O)cc3)C1(O)CCC2C1=CC(=O)OC1 (stereo partly specified),-2%,4%,19µM*,-2%,/,-4%
CC1=NN(c2ccccc2)C(=O)[C@@H]1N=Nc1ccc([As](=O)(O)O)c(O)c1,/,/,/,/,7%[9.22 µM],/
CCOc1ccc(N(C(C)C(=O)Nc2cc(Cl)ccc2OC)S(C)(=O)=O)cc1 (stereo unspecified),/,/,6%,/,-47%,/
COc1ccc(-c2cc(C(=O)N3CCC4(CC3)OCCO4)c3ccccc3n2)cc1,0%,?,2.1µM*,26%,/,?
C=CCn1c(O)c(C(C)=Nc2cc(OC)ccc2OC)c(=O)[nH]c1=O,23µM*,0%,0%,-3%,10%,15%
Cn1c(C(=O)N2CCN(c3nc4ccccc4s3)CC2)cc2sccc21,-9%,?,-4%[2.3 µM],-3%,/,-2%
CCN(CC)C(=O)c1ccc(NC(=O)c2cn(-c3ccccc3)nc2-c2ccc(OC)cc2)cc1,-9%,13µM*,-19%,1%,/,-1%
CC(=O)O[C@H](CC(=O)O)C[N+](C)(C)C,-10%,-6%,-1%,-6%,/,-5%
Cn1nc(OC(=O)Nc2ccccc2)cc1C(F)(F)F,13%,?,17µM*,?,17%,29%
COC(=O)c1ccc(-n2c(C)nc3ccccc3c2=O)cc1,0%,-4%,2%,2%,-9%,-6%
CC[C@@]1(O)C(=O)OCc2c1cc1n(c2=O)Cc2cc3c(O)cccc3nc2-1,/,/,/,/,-34%,/
CCC(=NCc1ccc2c(c1)OCO2)c1c(O)n(C)c(=O)n(C)c1=O,-17%,15µM*,-2%,1%,/,-11%
CC(C)[C@@H](Br)C(=O)NCC(=O)O,/,/,/,/,-8%[9.22 µM],/
COc1cc2c(cc1OC)[C@H]1C(=O)c3ccc4c(c3O[C@H]1CO2)C[C@@H](C(C)(C)O)O4,-6%,-20%,/,/,/,/
O=C(Nc1nccs1)C(Cl)(Cl)Cl,0%,5%,-1%,-6%,-7%,3%
Cc1ccc(C)c(NP(=O)(Oc2ccccc2)Oc2ccccc2)c1,-15%,8.2µM*,2%,2%,/,-1%[1.84 µM]
CCCCOC(=O)c1ccccc1N,/,/,/,/,-6%,/
Cc1ccc(N=Cc2c(O)n(C)c(=O)n(C)c2=O)cc1,2%,25%,12µM*,19%,/,24%
COc1ccc(-c2coc3cc(OC(=O)N4CCOCC4)ccc3c2=O)cc1,-7%,?,24µM*,23%,/,?
O=C(c1ccc(CNS(=O)(=O)c2ccccc2)cc1)N1CCC2(CC1)OCCO2,?,?,?,?,-38%,3.5µM*
O=C(O)CSCC(=O)O,/,/,/,/,-1%[9.22 µM],/
Cc1cc(C(=O)CS(=O)(=O)c2ccc(F)cc2)cc(C)c1OC(=O)N(C)C,?,?,11µM*,4µM*,6%,2.8µM*
SMILES,ELG1 genotoxic,ELG1 repair inh,FLuc modulator,NPC1 prom act,SMN2 splice enh,Rab9 promoter act
Cc1c(C(c2ccc(Br)cc2)c2c(O)c3ccccc3oc2=O)c(=O)n(-c2ccccc2)n1C (stereo unspecified),6%,-10%,12µM*,-5%,-12%,-7%
Cc1cccc(N2C(=O)NC(=O)/C(=C\c3ccc(N4CCOCC4)cc3)C2=O)c1,0%,-16%,?,-5%,/,1%
CCOP(=O)(OCC)c1nc(-c2cccc3ccccc23)oc1N1CCCCC1,-5%,23µM*,-9%,-2%,-14%,-2%
Cn1c(=O)cc(SCC(=O)N2CCC3(CC2)OCCO3)c2ccc(Cl)cc21,14%,?,1%,-1%,20µM*,-2%
CCOc1ccccc1-n1c(O)c(C=Nc2ccc(N(CC)CC)cc2)c(=O)[nH]c1=O,14%,28%,19µM*,9%,-5%,-5%
CCCCCCOC(=O)c1ccccc1N,?,?,17µM*,1%,22%,-4%
COc1cccc(NP(=O)(Oc2ccc(Cl)cc2)Oc2ccc(Cl)cc2)c1,-7%,21µM*,-2%,-1%,-27%,-4%
Cc1ccc(N2C(=O)NC(=O)/C(=C\c3ccc(N4CCOCC4)cc3)C2=O)cc1,6%,?,-18%,9%,10%,1%
Cc1ccc(C2(c3ccc(C)c(O)c3C)CCN(C)CC2)c(C)c1O,/,/,/,/,-5%[9.22 µM],/
O=C1/C(=C\c2ccccc2)C[C@@]2(O)[C@H]3Cc4ccc(O)c5c4[C@@]2(CCN3CC2CC2)[C@H]1O5,/,/,/,/,-63%,/
CC1N(C)c2cc(NC(=O)c3ccco3)c(P(=O)(Nc3ccc([N+](=O)[O-])cc3)N3CCOCC3)cc2C1(C)C (stereo unspecified),-13%,18µM*,6%,1%,-29%,-26%
CC1CCN(CC(=O)c2ccccc2Cl)CC1,?,?,11µM*,23%,?,?
O=C1C2C3CCC(C3)C2C(=O)N1c1ccc(OS(=O)(=O)c2ccccc2)cc1 (stereo unspecified),?,?,12µM*,3.5µM*,-27%,1.1µM*
COP(=O)(OC)c1nc(-c2cccc3ccccc23)oc1N1CCCCC1,-9%,?,-9%,-3%,-20%,1%
CC(=O)[O-].CC(=O)[O-].O.O.[Cd+2],/,/,/,/,-51%,/
CCN(CC)c1ccc(C=C2C(=O)N(C)C(=S)N(C)C2=O)o1,?,?,?,14%,?,?
COc1cc2c3cc1Oc1c(O)c(OC)cc4c1[C@@H](Cc1ccc(cc1)Oc1cc(ccc1O)C[C@H]3N(C)CC2)N(C)CC4,/,/,/,/,-21%[9.22 µM],/
COc1ccccc1NS(=O)(=O)c1cc(NC(=O)c2ccc(Cl)nc2)ccc1N1CCCC1,-5%,16µM*,/,/,/,/

# Assay outcomes as filed in PubChem BioAssay.
